Laboratory results from PubChem BioAssay AID1159580 (chemical genetic matrix, 2015).
Among all 5,500 compounds or so, about 2,000 (36%) were called active. About 18% were inconclusive and are not listed. Rule as the data show it: active = normalized growth mostly below about 0.91 (no sharp cut-off); inconclusive = no clear call, values can overlap the other calls; inactive = mostly above about 0.92. The list shows a part of the results.

Assay: chemical genetic growth profiling, strain panel (AID 1159580);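 also: tested at 20 µM; growth read once vehicle control cultures reached saturation at 30 °C; 1 = growth at the plate median or of vehicle wells; lower values mean less growth of the strain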
Details: growth OD

Measured: normalized growth

Clc1ccc(CSC(Cn2ccnc2)c2ccc(Cl)cc2Cl)cc1 (stereo not given)
active: S. cerevisiae deletion strains, locus YJR075W, strain HOC1, stronger effect = lower value 0.0603 | S. cerevisiae deletion strains, locus YKL009W, strain mrt4, stronger effect = lower value 0.0877 | S. cerevisiae deletion strains, locus YKL068W, stronger effect = lower value 0.0746 | S. cerevisiae deletion strains, locus YKL085W, strain MDH1 (second series), stronger effect = lower value 0.0615 | S. cerevisiae deletion strains, locus YKL085W, strain MDH1, stronger effect = lower value 0.0615 | S. cerevisiae deletion strains, locus YKL160W, strain elf1, stronger effect = lower value 0.065 | S. cerevisiae deletion strains, locus YKL190W, strain CNB1, stronger effect = lower value 0.0451 | S. cerevisiae deletion strains, locus YKR001C, strain vps1, stronger effect = lower value 0.0681 | S. cerevisiae deletion strains, locus YKR026C, strain gcn3, stronger effect = lower value 0.0654 | S. cerevisiae deletion strains, locus YKR091W, strain srl3, stronger effect = lower value 0.0606 | S. cerevisiae deletion strains, locus YLL001W, strain dnm1, stronger effect = lower value 0.0654 | S. cerevisiae deletion strains, locus YLL026W, stronger effect = lower value 0.0574 | S. cerevisiae deletion strains, locus YLL041C, strain sdh2, stronger effect = lower value 0.0577 | S. cerevisiae deletion strains, locus YLR027C, strain aat2, stronger effect = lower value 0.0604 | S. cerevisiae deletion strains, locus YLR039C, strain RIC1, stronger effect = lower value 0.079 | S. cerevisiae deletion strains, locus YLR058C, strain SHM2, stronger effect = lower value 0.0452 | S. cerevisiae deletion strains, locus YLR102C, strain apc9, stronger effect = lower value 0.0588 | S. cerevisiae deletion strains, locus YLR113W, strain HOG1, stronger effect = lower value 0.116 | S. cerevisiae deletion strains, locus YLR221C, strain rsa3, stronger effect = lower value 0.0604 | S. cerevisiae deletion strains, locus YLR258W, strain gsy2, stronger effect = lower value 0.0614 | S. cerevisiae deletion strains, locus YLR262C, strain YPT6 (second series), stronger effect = lower value 0.0789 | S. cerevisiae deletion strains, locus YLR262C, strain YPT6, stronger effect = lower value 0.103 | S. cerevisiae deletion strains, locus YLR268W, strain sec22, stronger effect = lower value 0.0568 | S. cerevisiae deletion strains, locus YLR320W, strain mms22, stronger effect = lower value 0.0761 | S. cerevisiae deletion strains, locus YLR330W, strain CHS5, stronger effect = lower value 0.0514 | S. cerevisiae deletion strains, locus YLR342W, strain FKS1 (second series), stronger effect = lower value 0.0606 | S. cerevisiae deletion strains, locus YLR342W, strain FKS1, stronger effect = lower value 0.0676 | S. cerevisiae deletion strains, locus YLR357W, strain rsc2, stronger effect = lower value 0.12 | S. cerevisiae deletion strains, locus YLR370C, strain arc18, stronger effect = lower value 0.0635 | S. cerevisiae deletion strains, locus YLR371W, strain rom2, stronger effect = lower value 0.0606 | S. cerevisiae deletion strains, locus YLR384C, strain iki3, stronger effect = lower value 0.0593 | S. cerevisiae deletion strains, locus YLR418C, strain cdc73, stronger effect = lower value 0.0853 | S. cerevisiae deletion strains, locus YML016C, strain PPZ1, stronger effect = lower value 0.0444 | S. cerevisiae deletion strains, locus YML032C, strain rad52, stronger effect = lower value 0.0643 | S. cerevisiae deletion strains, locus YML120C, strain ndi1, stronger effect = lower value 0.0571 | S. cerevisiae deletion strains, locus YML124C, strain tub3, stronger effect = lower value 0.0572 | S. cerevisiae deletion strains, locus YMR058W, strain fet3, stronger effect = lower value 0.0638 | S. cerevisiae deletion strains, locus YMR078C, strain ctf18, stronger effect = lower value 0.0695 | S. cerevisiae deletion strains, locus YMR125W, strain sto1, stronger effect = lower value 0.0785 | S. cerevisiae deletion strains, locus YMR129W, stronger effect = lower value 0.0574 | S. cerevisiae deletion strains, locus YMR205C, strain PFK2, stronger effect = lower value 0.0897 | S. cerevisiae deletion strains, locus YMR223W, strain ubp8, stronger effect = lower value 0.0591 | S. cerevisiae deletion strains, locus YMR231W, strain pep5, stronger effect = lower value 0.146 | S. cerevisiae deletion strains, locus YMR263W, strain SAP30, stronger effect = lower value 0.0544 | S. cerevisiae deletion strains, locus YMR307W, strain GAS1, stronger effect = lower value 0.12 | S. cerevisiae deletion strains, locus YNL067W, strain RPL9B, stronger effect = lower value 0.0471 | S. cerevisiae deletion strains, locus YNL071W, strain lat1, stronger effect = lower value 0.0619 | S. cerevisiae deletion strains, locus YNL128W, strain TEP1, stronger effect = lower value 0.0608 | S. cerevisiae deletion strains, locus YNL183C, strain NPR1, stronger effect = lower value 0.000263 | S. cerevisiae deletion strains, locus YNL209W, strain ssb2, stronger effect = lower value 0.0676 | S. cerevisiae deletion strains, locus YNL233W, strain BNI4, stronger effect = lower value 0.0515 | S. cerevisiae deletion strains, locus YNL248C, strain rpa49, stronger effect = lower value 0.0789 | S. cerevisiae deletion strains, locus YNL250W, strain rad50, stronger effect = lower value 0.0722 | S. cerevisiae deletion strains, locus YNL271C, strain bni1, stronger effect = lower value 0.0682 | S. cerevisiae deletion strains, locus YNL298W, strain CLA4, stronger effect = lower value 0.0628 | S. cerevisiae deletion strains, locus YNL307C, strain MCK1, stronger effect = lower value 0.0686 | S. cerevisiae deletion strains, locus YNL322C, strain KRE1 (second series), stronger effect = lower value 0.0666 | S. cerevisiae deletion strains, locus YNL322C, strain KRE1, stronger effect = lower value 0.045 | S. cerevisiae deletion strains, locus YNR049C, strain mso1, stronger effect = lower value 0.0586 | S. cerevisiae deletion strains, locus YNR052C, strain pop2, stronger effect = lower value 0.0598 | S. cerevisiae deletion strains, locus YOL006C, strain TOP1, stronger effect = lower value 0.0991 | S. cerevisiae deletion strains, locus YOL012C, strain htz1 0.137 | S. cerevisiae deletion strains, locus YOL147C, strain pex11, stronger effect = lower value 0.0557 | S. cerevisiae deletion strains, locus YOR001W, strain rrp6, stronger effect = lower value 0.0726 | S. cerevisiae deletion strains, locus YOR061W, strain CKA2, stronger effect = lower value 0.0436 | S. cerevisiae deletion strains, locus YOR069W, strain VPS5, stronger effect = lower value 0.0456 | S. cerevisiae deletion strains, locus YOR070C, strain gyp1, stronger effect = lower value 0.0632 | S. cerevisiae deletion strains, locus YOR080W, strain dia2, stronger effect = lower value 0.0638 | S. cerevisiae deletion strains, locus YOR083W, strain WHI5, stronger effect = lower value 0.0689 | S. cerevisiae deletion strains, locus YOR106W, strain vam3, stronger effect = lower value 0.0699 | S. cerevisiae deletion strains, locus YOR136W, strain idh2, stronger effect = lower value 0.0693 | S. cerevisiae deletion strains, locus YOR144C, strain elg1, stronger effect = lower value 0.0562 | S. cerevisiae deletion strains, locus YOR184W, strain ser1, stronger effect = lower value 0.0618 | S. cerevisiae deletion strains, locus YOR231W, strain MKK1, stronger effect = lower value 0.102 | S. cerevisiae deletion strains, locus YOR265W, strain rbl2, stronger effect = lower value 0.0591 | S. cerevisiae deletion strains, locus YOR270C, strain vph1, stronger effect = lower value 0.111 | S. cerevisiae deletion strains, locus YOR290C, strain snf2, stronger effect = lower value 0.0745 | S. cerevisiae deletion strains, locus YOR316C, strain cot1, stronger effect = lower value 0.0584 | S. cerevisiae deletion strains, locus YPL051W, strain arl3, stronger effect = lower value 0.0666 | S. cerevisiae deletion strains, locus YPL078C, strain atp4, stronger effect = lower value 0.0762 | S. cerevisiae deletion strains, locus YPL106C, strain sse1, stronger effect = lower value 0.0973 | S. cerevisiae deletion strains, locus YPL240C, strain hsp82, stronger effect = lower value 0.0582 | S. cerevisiae deletion strains, locus YPL241C, strain CIN2, stronger effect = lower value 0.0455 | S. cerevisiae deletion strains, locus YPL256C, strain CLN2, stronger effect = lower value 0.113 | S. cerevisiae deletion strains, locus YPR119W, strain clb2, stronger effect = lower value 0.061 | S. cerevisiae deletion strains, locus YPR141C, strain kar3, stronger effect = lower value 0.0736 | S. cerevisiae deletion strains, locus YPR163C, strain tif3, stronger effect = lower value 0.067 | S. cerevisiae deletion strains, locus YPR167C, strain met16, stronger effect = lower value 0.0596 | S. cerevisiae deletion strains, strain wtn01, stronger effect = lower value 0.0571 | S. cerevisiae strains, strain wild type, stronger effect = lower value 0.0459
